Out of some 1,500 compounds screened, about 390 (26%) were called active. How the calls were made is not given here. Only a sample is shown. Results with a measured potency or affinity are listed apart.
The compounds below were run against Histone-lysine N-methyltransferase NSD2 (Homo sapiens) (UniProt O96028) (assay: blockers of NSD2 H4 peptide methylation – biochemical, AlphaScreen, cherry-picked samples, dose response (AID 1053173;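 further: 0% = neutral control wells and -100% = positive control wells on each plate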)). Settings: 120 min; series mostly up to 10 µM; activity change, negative = inhibition: at the top concentration.
Sequence of Histone-lysine N-methyltransferase NSD2 (Homo sapiens) (O96028 whole entry, looked up): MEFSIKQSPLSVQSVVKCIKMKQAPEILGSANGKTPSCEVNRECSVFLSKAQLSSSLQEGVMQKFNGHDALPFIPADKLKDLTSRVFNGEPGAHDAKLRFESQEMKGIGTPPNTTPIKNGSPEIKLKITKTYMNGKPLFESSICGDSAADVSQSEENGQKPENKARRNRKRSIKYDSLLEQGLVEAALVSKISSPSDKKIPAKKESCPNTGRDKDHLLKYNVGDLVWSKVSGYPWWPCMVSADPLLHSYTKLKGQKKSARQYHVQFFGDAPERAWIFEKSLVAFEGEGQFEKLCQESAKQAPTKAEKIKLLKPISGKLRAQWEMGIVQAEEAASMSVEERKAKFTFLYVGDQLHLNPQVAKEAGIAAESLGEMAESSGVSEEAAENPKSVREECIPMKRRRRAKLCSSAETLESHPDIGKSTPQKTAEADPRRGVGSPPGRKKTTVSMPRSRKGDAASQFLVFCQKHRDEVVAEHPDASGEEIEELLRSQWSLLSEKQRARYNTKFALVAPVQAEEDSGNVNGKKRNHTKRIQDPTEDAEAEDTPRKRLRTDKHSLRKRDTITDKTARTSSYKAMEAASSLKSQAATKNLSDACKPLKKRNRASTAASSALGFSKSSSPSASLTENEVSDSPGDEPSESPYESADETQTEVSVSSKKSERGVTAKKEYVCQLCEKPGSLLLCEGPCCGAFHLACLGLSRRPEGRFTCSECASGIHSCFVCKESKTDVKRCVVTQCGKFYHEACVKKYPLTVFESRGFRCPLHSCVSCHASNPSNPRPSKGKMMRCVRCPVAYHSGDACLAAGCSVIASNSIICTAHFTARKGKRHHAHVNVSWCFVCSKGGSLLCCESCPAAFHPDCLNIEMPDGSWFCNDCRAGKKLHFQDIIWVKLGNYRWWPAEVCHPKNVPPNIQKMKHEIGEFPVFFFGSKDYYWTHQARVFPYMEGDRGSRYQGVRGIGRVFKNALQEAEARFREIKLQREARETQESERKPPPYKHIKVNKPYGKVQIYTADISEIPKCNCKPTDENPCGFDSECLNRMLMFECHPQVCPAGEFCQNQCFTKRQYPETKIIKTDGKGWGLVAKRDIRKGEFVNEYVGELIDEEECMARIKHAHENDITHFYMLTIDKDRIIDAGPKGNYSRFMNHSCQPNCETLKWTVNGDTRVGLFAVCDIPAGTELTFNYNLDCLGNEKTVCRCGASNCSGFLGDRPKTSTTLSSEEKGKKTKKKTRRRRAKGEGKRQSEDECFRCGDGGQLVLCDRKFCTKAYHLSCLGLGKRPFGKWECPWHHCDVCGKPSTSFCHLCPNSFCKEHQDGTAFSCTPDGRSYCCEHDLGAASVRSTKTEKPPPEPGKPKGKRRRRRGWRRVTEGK

Activity change, negative = inhibition, inactive:
CN1C(=O)C(=O)/C(=C(/O)c2ccccc2)C1c1ccccc1 (stereo not drawn) -2.62%, CCn1c(SC(=O)NC2CCCCC2)nnc1-c1cccs1 6.57%, Cc1cc(C)c(NC(=O)C2CC(=O)N(c3ccc4c(c3)OCCO4)C2)c(C)c1 (stereo not drawn) -2.35%, C/[N+]([O-])=C1\Cc2ccccc2C1=O 1.15%, Cc1cc(C)nc(N2CCC(C(=O)N(C)CCc3ccccc3)CC2)n1 -0.983%, O=C(CN(C(=O)c1csnn1)c1cccc2ccccc12)NCc1ccccc1 1.06%, Cc1cc(C(=O)COC(=O)c2n[nH]c3ccccc23)c(C)n1C -2.21%, O=C(NCCCn1ccnc1)C1CCN(S(=O)(=O)c2ccc(F)cc2)CC1 -3.94%, CC(=O)Nc1ccc(S(=O)(=O)NCCSCc2ccc(Cl)cc2Cl)cc1 0.56%, CC(C)NCC#CCOc1ccc(Cl)cc1 -11.6%, COC(=O)c1ccc(-n2nnnc2SCC(=O)NCc2cccc(C(=O)O)c2)cc1 1.21%, O=C(NCc1ccco1)c1scc2c1OCCO2 -1.63%, CC(C)(C)NC(=O)C(c1ccco1)N(C(=O)Cn1nnc(-c2ccc(F)cc2)n1)c1ccccc1F (stereo not drawn) 3.9%, O=C(c1ccccc1)c1cc2ccccc2oc1=O 0.833%, Cc1cc(=O)oc(C)c1C(=O)OCC(=O)c1ccccc1 1.53%, COc1ccc(N2CCOCC2)c(NC(=O)c2ccc3c(c2)OCO3)c1 -3.97%, CCC1Cc2c(nc(N)c3c(N)nc(N4CCOCC4)c(C#N)c23)O1 (stereo not drawn) -3.29%, CCOc1cc2c(C#N)c(N3CCOCC3)nc(N)c2c(N)n1 -0.342%, CC(C)n1c(NCc2nc3ccccc3n2C)nc2ccccc21 -0.542%, CCc1ccc(N2C(=O)C3C(C2=O)N2CCCN2C3c2ccccc2)cc1 (stereo not drawn) 3.23%, COc1cc(/C=C2\C(=O)ON=C2c2ccccc2)cc(Cl)c1O -10.3%, O=C1C(=Cc2ccco2)CCC1=Cc1ccco1 -10.4%, COc1ccc(CNC(=O)CCCN2C(=O)NC3(CCCC3)C2=O)cc1 4.98%, COc1ccc(NC(=O)Cn2nnc(C(=O)NCCc3ccc(OC)c(OC)c3)c2N)cc1 -1.57%, Cc1ccc(S(=O)(=O)N2CCCCC2CCNC(=O)C(=O)Nc2ccccc2F)cc1 (stereo not drawn) 2.31%, CC(=O)N(C)c1ccc(N=Nc2c(C)[nH]n(C(N)=S)c2=O)cc1 -3.77%, COC(=O)[C@H](Cc1ccccc1)NC(=O)Nc1ccc(S(N)(=O)=O)cc1 -1.38%, O=C(CSc1nc(SCC(=O)NCc2ccccc2)n(-c2ccccc2)n1)NCc1ccccc1 -1.26%, NS(=O)(=O)c1ccc(N/N=C/c2ccncc2)cc1 -3.56%, CCCCNC1=CC(=O)C(=O)c2ccccc21 -12.7%, COc1ccc(C(=O)Nc2c3c(nn2-c2ccc(Cl)cc2)CS(=O)(=O)C3)cc1 -0.12%, CC(=O)N1C2CCCCC2S[C@H]2CCCCC21 (stereo partly drawn) 1.03%, O=C(NCc1ccco1)Nc1cccc([N+](=O)[O-])c1 -2.52%, CCCCc1nc2cc(C(=O)N3CCC(O)CC3)ccc2o1 -1.24%, O=C(NC(c1ccc(Cl)cc1)c1cc(Cl)c2cccnc2c1O)c1cccnc1 (stereo not drawn) -3.15%, Cn1c(=O)c(-c2ccccc2)nc2ccccc21 10.3%, CCCn1c(C)nc2c(c1=O)c1nc3ccccc3nc1n2-c1ccccc1 3.1%, CC(=O)Nc1ccc(N(C(=O)CNC(=O)c2ccco2)C(C(=O)NCC2CCCO2)c2ccccc2)cc1 (stereo not drawn) 0.85%, CCN(CC)S(=O)(=O)c1cccc(-c2nnc(SCCCC(=O)c3ccc(F)cc3)o2)c1 3.87%, Cc1[nH]n(-c2ccccc2)c(=O)c1N=Nc1ccccc1C(=O)N1CCCCC1 -7.67%, CC1(C)Cc2c(c(-c3ccco3)[nH]c(=O)c2C#N)CS1 0.181%, CCc1ccc(-c2cc(C)no2)cc1S(=O)(=O)N1CCN(c2ccc(F)cc2)CC1 -4.42%, COc1ccc(NC(=O)CC2C(=O)NCCN2C(=O)c2ccc(N(C)C)cc2)cc1 (stereo not drawn) -1.08%, Cc1cc(NC(=O)CSc2nc3ccccc3cc2C#N)no1 -0.11%, O=C(Nc1ccc(O)cc1)C1CC=CCC1 (stereo not drawn) -10.4%, CC1CN(Cc2nc3c(c(=O)n(C)c(=O)n3C)n2CCCc2ccccc2)CC(C)O1 (stereo not drawn) -1.88%, O=C(OCc1cccc2ccccc12)C1CC(=O)N(c2ccccc2)C1 (stereo not drawn) 3.19%, COc1cccc2c1N1C(=O)c3c(C(=O)O)cccc3C1CC2(C)C (stereo not drawn) 3.68%, COc1ccc(C2C(C(=O)c3ccco3)=C(O)C(=O)N2CC2CCCO2)cc1OC (stereo not drawn) -0.379%, CCOC(=O)c1c(NC(=O)COC)sc2c1CCCC2 10.5%, CCN(C(=S)Nc1ccc(C(C)=O)cc1)C1CCCCC1 -13.8%, CC1CN(Cc2cc(=O)n3ccsc3n2)CC(C)O1 (stereo not drawn) 0.845%, CC(C)CN(C(=O)COC(=O)c1ccc([N+](=O)[O-])s1)c1c(N)n(Cc2ccccc2)c(=O)[nH]c1=O -7.51%, COCCn1c(N)c(N(Cc2ccccc2)C(=O)c2cc(=O)[nH]c3ccccc23)c(=O)[nH]c1=O 0.044%, CCn1c(SCC(=O)N2CCCCC2)nc2c1c(=O)n(C)c(=O)n2C 6.67%, CCOC(=O)C1=C(C)N(C)C(=S)NC1c1ccccc1Cl (stereo not drawn) 9.94%, COc1cc(/C=C2\SC(N)=NC2=O)cc(Cl)c1O -7.1%, O=C(CCc1nnc(-c2ccccc2)o1)NCc1cc(F)ccc1F 3.74%, CCNC(=O)C1CCCN(C(=O)c2ccccc2OC(F)(F)F)CC1 (stereo not drawn) 2.17%, COc1ccc(NS(=O)(=O)c2cc(NC(=O)COc3ccccc3)ccc2N2CCOCC2)cc1 1.67%, O=C(CN1CCOCCOCCN(CC(=O)Nc2ccccc2)CCOCC1)Nc1ccccc1 4.89%, Cc1ccc(S(=O)(=O)c2ccc(Cl)cc2)cc1S(=O)(=O)N1CCOCC1 5.97%, Cc1ccccc1N1CC(C(=O)Nc2ccc(S(=O)(=O)N3CCOCC3)cc2)CC1=O (stereo not drawn) 1.56%, Cc1ccc(/C=N/NC(=O)c2cc3ccccc3cc2O)o1 -3.67%, CCN(Cc1ccccc1)Cc1c(C)[nH]c2c(C)c(C)ccc2c1=O 0.95%, CCCc1cc(=O)n(-c2nc3ccccc3s2)[nH]1 6.4%, CC1(C)Cc2c(c(-c3ccco3)[nH]c(=O)c2C#N)CO1 3.06%, O=C(CSc1nc(-c2ccccc2)c(-c2ccccc2)o1)N1CCCCC1 4.5%, CCOC(=O)c1ccc(N=c2scc(C)n2CC)cc1 -13.2%, CC1(C)CC(N=C2C=CC3=NC45CCCCC4CC4=C(CCCC4)N5C3=C2)CC(C)(C)N1 (stereo not drawn) -4.28%, COc1ccc(N=c2scc(C)n2CCCN2CCCC2=O)cc1 1.93%, CCOC(=O)Nc1ccc(=O)n(Cc2c(Cl)cccc2Cl)c1 4.15%, CN(C(=S)NC(=O)C1(C)CC1(Cl)Cl)c1ccccc1 (stereo not drawn) 6.66%, O=C(NNC(=O)c1ccc(Cl)nc1)c1ccc(Br)cc1 3.91%, Oc1ccc(/C=N/N2CCOCC2)c(O)c1O -4.15%, Nc1cc(=O)[nH]c(SCC(=O)Nc2ccc(Cl)c(Cl)c2)n1 -0.598%, Cc1ccc(NC(=S)N2CCC(NC(=O)c3ccc(F)cc3)CC2)cc1 4.5%, COCC(C)n1c(SCC(=O)NC2CCCCC2C)nc2ccccc2c1=O (stereo not drawn) -6.67%, Cc1cccc(-n2c(Cn3nc(C)c([N+](=O)[O-])c3C)n[nH]c2=S)c1 4.32%, Cc1csc(SCC(=O)Nc2ccc3c(c2)OCCO3)n1 -0.732%, COC(=O)c1ccccc1-c1ccc(C(c2c(C)[nH][nH]c2=O)c2c(C)[nH][nH]c2=O)o1 -2.23%, Cc1[nH][nH]c(=O)c1C(c1ccc(-c2ccc(C(=O)O)cc2)o1)c1c(C)[nH][nH]c1=O -3.01%, Cc1cccc(C(=O)NCc2nnc(SCC(=O)Nc3nnc(C)s3)n2C)c1 3.02%, O=c1c2cnn(-c3ccccc3)c2nc(-c2ccco2)n1-c1ccccc1 3.67%, Cc1ccc(S(=O)(=O)NC(C(=O)N2CCN(S(=O)(=O)c3cccc(F)c3)CC2)C(C)C)cc1 (stereo not drawn) 0.222%, COc1ccccc1OCC(=O)Nc1ccc(S(=O)(=O)N2CCCC2)cc1 1.45%, Cc1ccccc1NCC(=O)Nc1cc(S(=O)(=O)N2CCCCC2)ccc1C -1.45%, Cc1ccc(S(=O)(=O)N(C)CC(=O)NCCCn2ccnc2)cc1 -5.32%, CN(c1ccccc1)c1ncnc2c1ncn2C -5.28%, COc1ccc2c(c1)Cc1sc(NC(C)=O)nc1-2 -4.87%, Cc1nn(-c2ccccn2)c2c1C(=O)C(Br)CC2 (stereo not drawn) -4.7%, CC(=O)c1ccc(N(CC(=O)NCCc2ccccc2)C(=O)c2csnn2)cc1 0.43%, O=C(OCc1ccc([N+](=O)[O-])cc1)c1cc(=O)c2ccccc2o1 5.19%, COc1ccccc1N(CC(=O)NCC1CCCO1)C(=O)CNS(=O)(=O)c1ccc(C)cc1 (stereo not drawn) 1.22%, O=C1c2ccccc2C(=O)N1CCC(c1ccc(F)cc1)c1ccco1 (stereo not drawn) 1.01%, COc1ccc(Cc2nnc(NC(=O)C3CC(=O)N(c4ccc(OC)cc4)C3)s2)cc1 (stereo not drawn) -0.048%, O=C(CN(C(=O)c1csnn1)c1ccc(F)c(Cl)c1)NC1CCCCC1 0.495%, Cc1nc(N)sc1-c1nnc(SCC(=O)Nc2ccccc2C(F)(F)F)n1C -2.66%, CC1=NN(c2ccccc2)C(=O)/C1=C/N(C)C -4.42%, CC(C)(C)NC(=O)COC(=O)c1ccc2c(c1)C(=O)N(Cc1ccco1)C2=O -1.9%, Cn1c(=O)[nH]c(=O)c2c1nc(N/N=C/c1ccncc1)n2Cc1ccc(F)cc1 1.06%, Cc1ccc(-c2csc3nc(CN(C)Cc4ccccc4)[nH]c(=O)c23)cc1 -0.858%, CCC(CC)c1nnc(NC(=O)CCS(=O)(=O)Cc2ccccc2)s1 0.024%, CCCCn1cnc2c(=S)nc(N)[nH]c21 -2.03%, CCn1cc(/C=N\NC(=O)C2(C)CC2(Cl)Cl)c(C)n1 (stereo not drawn) 6.99%, NNC(=O)c1nc(-c2ccccc2)cc(-c2ccccc2)n1 -1.02%, CC12CCC(C)(c3nc4ccccc4nc31)C2(C)C -0.479%, Cc1cc(C)n(CCC(=O)N2CCN(S(=O)(=O)c3ccccc3)CC2)n1 5.12%
